# According to PubChem BioAssay (NCATS):
# Where “and” joins values, the source holds several entries; their conditions need not be identical. Equal values may be shown once. Results filed as inconclusive are left out. Values without a mark were called inactive. Calls of active or inactive are those of the source. Calls follow the shape of the dose curve; as a rule, active = well fitted inhibition curve with a large enough effect; inconclusive = small, poorly fitted or top-dose-only effect; inactive = flat fitted curve, though single readings scatter.
# How the values were obtained:
# HaCat = experiment: Cytotoxic Profiling of Annotated Libraries Using Quantitative High-Throughput Screening (AID 1296008); conditions: Five cell lines viability, CellTiter-Glo ATP luminescence, 48-72 h; max response: active compounds read low; as to max response: % is scaled to controls: 0 for no effect and ±100 for the full control effect
# Outline: (§1)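 Cells exposed to compounds for 48 or 72 hr at 37 degrees Celsius. Viability read as ATP-coupled luminescence with CellTiter-Glo after 10 min at room temperature.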
# KB-3-1 = experiment: as above; conditions: Five cell lines viability, CellTiter-Glo ATP luminescence, 48-72 h; max response: active compounds read low
# Outline: as §1
# NIH3T3 = experiment: as above; conditions: Five cell lines viability, CellTiter-Glo ATP luminescence, 48-72 h; max response: active compounds read low
# Outline: as §1
# HEK293 = experiment: as above; conditions: Five cell lines viability, CellTiter-Glo ATP luminescence, 48-72 h; max response: active compounds read low
# Outline: as §1
# SC27B = experiment: qHTS profiling for inhibitors of Plasmodium falciparum proliferation (AID 504749); conditions: P. falciparum in erythrocytes, SYBR Green DNA, 72 h; series mostly up to 28.7 µM
# Outline: (§2)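 P. falciparum-infected erythrocytes (0.3% parasitemia, 2.5% hematocrit) incubated with compound 72 h at 37 C, 5% CO2. Parasite DNA detected by SYBR Green after lysis, overnight at room temperature; normalised to 0.29 uM artemisinin and DMSO.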
# TAB109 = experiment: as above; conditions: P. falciparum in erythrocytes, SYBR Green DNA, 72 h; series mostly up to 28.7 µM
# Outline: as §2
# TAB113 = experiment: as above; conditions: P. falciparum in erythrocytes, SYBR Green DNA, 72 h; series mostly up to 28.7 µM
# Outline: as §2
# TAB165 = experiment: as above; conditions: P. falciparum in erythrocytes, SYBR Green DNA, 72 h; series mostly up to 28.7 µM
# Outline: as §2
# W2 = experiment: as above; conditions: P. falciparum in erythrocytes, SYBR Green DNA, 72 h; series mostly up to 28.7 µM
# Outline: as §2
# Also: nearly all actives have a fitted effect of over 60% in size.
# Potency is read from the fitted curve at half-maximal effect.
compound,measurement,setting,value
COc1ccc2c(Oc3ccc(NC(=O)c4c(C)n(CC(C)(C)O)n(-c5ccccc5)c4=O)cc3F)ccnc2c1,max response,HaCat,2.66% and -22.8%
same,max response,KB-3-1,-19.2%
same,Potency,NIH3T3,8.33 µM (active) and 10.3 µM (active)
NC(=O)c1cnc(-c2ccc(C3(N)CCC3)cc2)c(-c2ccccc2)c1,Potency,HEK293,23.5 µM (active) and 18.4 µM (active)
same,max response,HaCat,-22.7%
same,max response,KB-3-1,-11.5%
same,max response,NIH3T3,4.42%
COc1ccc(Cc2nccc3cc(OC)c(OC)cc23)cc1OC,Potency,SC27B,inactive
same,outcome,TAB109,inactive
same,Potency,TAB113,inactive
same,Potency,TAB165,inactive
same,Potency,W2,inactive
O=c1[nH]cnc2c1ncn2[C@H]1CC[C@@H](CO)O1,Potency,SC27B,inactive
same,outcome,TAB109,inactive
same,Potency,W2,13.5 µM (active)
O=C1NC(=O)C(=Cc2ccc3nccnc3c2)S1,max response,HEK293,-10.3%
same,max response,HaCat,-12.7%
same,max response,KB-3-1,-0.874%
same,max response,NIH3T3,-9.21%
NC(=O)c1cccc2[nH]c(-c3ccc([C@H]4CCCN4)cc3F)nc12,max response,KB-3-1,-3.95%
same,max response,NIH3T3,0.71%
COCCCCC(=NOCCN)c1ccc(C(F)(F)F)cc1,Potency,W2,2.69 µM (active)
CC[C@@H]1C=C(C)C[C@H](C)C[C@H](OC)[C@H]2O[C@@](O)(C(=O)C(=O)N3CCCC[C@@H]3C(=O)O[C@H](C(C)=C[C@@H]3CC[C@H](Cl)[C@H](OC)C3)[C@H](C)[C@@H](O)CC1=O)[C@H](C)C[C@H]2OC,Potency,HEK293,16.6 µM (active)
same,outcome,KB-3-1,inactive
same,max response,NIH3T3,-7.01%
